# Assay results taken from PubChem BioAssay (Tox21).
# Records with an inconclusive call do not appear. A call without a number means that no potency is given here. Activity calls are given as the source filed them. The call rests on the fitted dose curve; in most records, active means well fitted activation curve with a large enough effect in the repeat runs; inconclusive means weak or mixed curves; inactive means flat fitted curve, though single readings scatter.
# Assay: A CellTox Green Cytotoxicity Assay to monitor cytotoxicity in HEK293 cells - 16 hour (AID 1224888); further: nearly all actives have a fitted effect of over 35% in size
# Conditions: CellTox Green fluorescence; series mostly up to 76.8 µM
# Excerpt: National Center for Advancing Translational Sciences [NCATS]
# NIH Chemical Genomics Center [NCGC]
# U.S. Environmental Protection Agency [EPA]
# National Institutes of Environmental Health Sciences [NIEHS]
# National Toxicology Program [NTP]
# Cell-based models are critical for drug discovery. Determining the natural cytotoxic effects resulting from test compounds is an essential research activity. A CellTox Green Cytotoxicity Assay to monitor cytotoxicity in real time of continues cell culture during 40 hours of the compound treatment was used to screen Tox21 10K library compounds in Hek293 cells. CellTox Green Cytotoxicity Assay is a nonlytic, homogeneous, biofluorescent method to measure cytotoxicity in cell culture after experimental manipulation. The assay system uses a proprietary asymmetric cyanine dye that is excluded from viable cells but preferentially stains the dead cell's DNA. […] Viable cells produce no appreciable increases in fluorescence. Therefore, the fluorescence signal produced by the binding interaction with dead cell DNA is proportional to cytotoxicity.
# The mixture of Hek293 cell suspension and reagents were dispensed at 600cells/6 ul/well in 1536-well tissue culture treated black solid bottom plates using a Multidrop dispenser. After the assay plates were incubated at a 37 C/5% CO2 incubator for 5 hours, 23 nL of compounds dissolved in DMSO, positive and negative controls was transferred to the assay plate by a pintool work station. The plates were incubated at 37 C for 40 hours. The fluorescence intensity were measured at 0h, 8h, 16h, 24h, 32h and 40h time points using ViewLux plate reader during compound treatment.
# Potency means the concentration at half of the fitted maximal effect.
Structure (SMILES),Potency,activity change
CN(C)CCOc1ccc(/C(=C(/CCCl)c2ccccc2)c2ccccc2)cc1,45.8 µM (active),
CCCCCCCCc1ccc(Nc2ccc(CCCCCCCC)cc2)cc1,inactive,
CN(C[C@@H](CC[N+]12CCC(C3CCCCC3)(CC1)CC2)c1ccc(Cl)c(Cl)c1)C(=O)c1cc(C(F)(F)F)cc(C(F)(F)F)c1,24.5 µM (active),
Nc1cc([N+](=O)[O-])cc(Cl)c1O,inactive,
CN1CCN(C)CC1,inactive,
CCCCC/C=C\C=C\C(=O)OCC,inactive,
CCc1cccc(CC)c1,inactive,
C/C=C/C(=O)OCC(C)C,inactive,
CC(=O)CC(N)=O,inactive,
C=CCc1cc(S(=O)(=O)c2ccc(O)c(CC=C)c2)ccc1O,inactive,
O=C1c2ccccc2C(=O)c2c(Cl)cccc21,inactive,
CCC(=O)OC/C=C(\C)CCC=C(C)C,inactive,
O=c1cc[nH]cc1,inactive,
COC(=O)c1ccc([N+](=O)[O-])cc1,inactive,
CCSCC,inactive,
C/C=C/C(=O)C1=C(C)C=CCC1(C)C,inactive,
CCCCCCCCCC[N+](C)(CCCCCCCCCC)CCC[Si](OC)(OC)OC,49 µM (active),
CN1CCN(CCCN2c3ccccc3Sc3ccc(Cl)cc32)CC1,inactive,
CCc1cccc(C)c1N(C(=O)CS(=O)(=O)O)C(C)COC (stereo not given),inactive,
O=C(NCc1ncc(C(F)(F)F)cc1Cl)c1c(Cl)cccc1Cl,inactive,

Structure (SMILES),Potency,activity change
O[Si](c1ccccc1)(c1ccccc1)c1ccccc1,inactive,
Clc1ccc2c(Cl)ccnc2c1,inactive,
CCCCCCCCCCCCS(=O)(=O)Cl,,"2.57% [at 15.8 µM, active compounds read high] (inactive)"
O=C(N[C@H](CO)[C@H](O)c1ccc([N+](=O)[O-])cc1)C(Cl)Cl,inactive,
CCC1(C)C(=O)N(Cl)C(=O)N1Cl (stereo not given),inactive,
CCNc1nc(NC(C)(C)C)nc(OC)n1,inactive,
Nc1cccnc1N,inactive,
Cc1ccc2nc(-c3ccc(N)cc3)sc2c1S(=O)(=O)O,inactive,
CC(C)=NNC(N)=S,inactive,
COc1cc(OC)nc(NC(=O)NS(=O)(=O)Nc2ccccc2C(=O)N(C)C)n1,inactive,
O=C1CCC(=O)N1,inactive,
Clc1cccc(Cl)n1,inactive,
CC(C)(C)c1cc(CCC(=O)OCCSCCOC(=O)CCc2cc(C(C)(C)C)c(O)c(C(C)(C)C)c2)cc(C(C)(C)C)c1O,inactive,
CC(=O)Nc1ccc(N=Nc2cc(C)ccc2O)cc1,inactive,
Nc1ccc(Oc2cccc(Oc3ccc(N)cc3)c2)cc1,inactive,
CC(CC(C)(C)C)CC(C)(C)CC(C)(C)C (stereo not given),inactive,
CCOC(=O)[C@H](O)[C@@H](O)C(=O)OCC,inactive,
O=C1OC2(c3ccccc31)c1ccc(O)c(Br)c1Oc1c2ccc(O)c1Br,21.9 µM (active),
CC(C)c1ccc2sc3ccccc3c(=O)c2c1,inactive,
Nc1ccc(F)c([N+](=O)[O-])c1,inactive,
